Assay outcomes as filed in PubChem.
LASV entry inh – inhibitors of Lassa virus binding or cell entry; Potency, µM (doses to about 37.9 µM), for inactives: top-dose activity change, negative = inhibition, most hits filed as inhibitors; Lassa virus pseudotype entry inhibition, cell reporter; 1.2% of 300,000 active; calls by dose curve; tested in HEK293 cells; note: potency is the fitted concentration of half-maximal effect; nearly all actives have a fitted effect of over 50% in size
HCMV inh – blocks human cytomegalovirus replication | HFF cells, HCMV-luciferase reporter, 72 h; stronger effect = lower value | activity change, negative = inhibition, % at 57.5 µM | 4.5% of 410,000 active; in the data active = activity change below about -60%; inconclusive = no clear call, values can overlap the other calls; inactive = above about -39%
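Steps: HFFs plated, 16 h 37C; compounds added; HCMV-luciferase added to MOI 1 PFU/cell; 72 h 37C; OneGlo reagent, 5 min room temperature; luminescence read, normalized to controls.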
Marburg entry inh – inhibitors of Marburg virus binding or cell entry. Potency, µM (titrated, usually from 37.8 µM), without a hit: at the top dose activity change, negative = inhibition, usual class: inhibitors. Marburg virus pseudotyped entry inhibition, cell reporter. 1.8% of 300,000 active. AID 540276; calls by dose curve; tested in HEK293 cells; note: potency is the fitted concentration of half-maximal effect
FMDV antiviral – antivirals against foot and mouth disease virus | AID 1159524 | Potency, µM (titrated, usually from 57.9 µM), for inactives: at the top dose activity change, negative = inhibition, actives largely listed as inhibitors | 1.2% of 410,000 active | FMDV antiviral cell-based qHTS; calls by dose curve; tested in HEK293T cells; note: read-out not given here; potency is the fitted concentration of half-maximal effect; nearly all actives have a fitted effect of over 45% in size
HCV inh – HCV inhibition | Huh7.5.1 HCVcc-Cre infection, luciferase reporter, 44 h | Potency, µM (highest dose often 41.8 µM), for inactives: at the highest dose activity change, negative = inhibition, most hits filed as inhibitors | AID 651820 | 3.4% of 340,000 active; active = well fitted inhibition curve with a large enough effect; inconclusive = small, poorly fitted or top-dose-only effect, or another doubt; inactive = no such curve, though single readings can be large or run the other way; note: potency is the fitted concentration of half-maximal effect
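Whole-lifecycle infectious HCVcc-Cre system; cells 1,000/well, compound then virus (~0.5 moi) added 4 h after plating, 44 h culture. Luciferase read 15 sec following 15 min substrate incubation, room temp.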
* hit, by the source's call; u = inconclusive; x = no result shown; ! = a repeat was not active; [ ] = dose if it differs, or a comment. An excerpt weighted towards active compounds, which were near 7.9% of everything screened. % is set by controls: 0 for no effect and ±100 for the full control effect.

SMILES	LASV entry inh	HCMV inh	Marburg entry inh	FMDV antiviral	HCV inh
O=C(COc1ccc(C(=S)N2CCOCC2)cc1)Nc1ccccc1C(F)(F)F	x	-87*	7%[46.1 µM]	-20%	u
CCCCOc1cccc(C(=O)Nc2ccc(NC(=O)c3ccco3)cc2)c1	x	-78*	3%[46.1 µM]	-8%	5%
COc1cccc(/C=C/C(=O)OCC(=O)Nc2ccccc2Sc2ccccc2)c1	-6%[46.1 µM]	-65*	-11%	-6%	10%
CCOc1ccccc1NC(=O)C1CCN(S(=O)(=O)c2ccccc2)CC1	u	-18	-1%[46.1 µM]	-13%	x
CCC(=O)Nc1ccccc1-c1nc2ccccc2n(C(CC)C(=O)Nc2cccc(C(C)=O)c2)c1=O (stereo not given)	5%[46.1 µM]	8	1%[46.1 µM]	-9%	x
O=C1OCC2=C1C(c1ccc(F)cc1)c1cc3c(cc1N2)OCCO3 (stereo not given)	u	-85*	-43%[46.1 µM]	-15%	5%
c1ccc([C@@H]2CO2)cc1	x	x	x	-16%	21%
COc1ccc(N=C2SC(CC(=O)Nc3ccccc3OC)C(=O)N2Cc2ccco2)cc1 (stereo not given)	16µM*	-34	u	-11%	u
COc1ccc(N/N=C(/C(N)=O)C2=NC(C)(C)Cc3ccccc32)cc1	u	-92*	u	-19%	u
CCCCC(CC)CNC(=O)c1ccc2c(=O)n(Cc3ccc(OC)cc3)c(=O)[nH]c2c1 (stereo not given)	12%[46.1 µM]	-21	13%[46.1 µM]	-21%	x
COc1ccc(Br)cc1/C=N/NC(=O)c1cc(OC)c(OC)c(OC)c1	u	u	u	-29%	u
COc1ccc(N2CCN(C(=O)c3cc4c(-c5cccc(OC)c5)nn(C)c4s3)CC2)cc1	u	-24	-2%[46.1 µM]	-2%	6.3µM*
Nc1nc(-c2ccc(-c3ccccc3)cc2)cs1	-27%[46.1 µM]	-1	u	9%	10µM*
COc1cccc(SCc2noc(C(=O)NCCCN3CCOCC3)c2C(=O)NCCCN2CCOCC2)c1	x	-30	x	-16%	-10%
CC(C)(C)NC(=O)C(c1c[nH]c2ccccc12)N(C(=O)Cn1nnc(-c2ccc(F)cc2)n1)c1cccc(O)c1 (stereo not given)	u	-20	11µM*	u	10µM*
COc1ccc(/C=N/NC(=O)c2[nH]c3ccc(C)cc3c2-c2ccccc2)c(C(=O)O)c1OC	-5%	-18	-16%[46.1 µM]	6%	-11%
CCOC(=O)C1=CN(CCNC(=O)OC(C)(C)C)C(=O)NC1c1ccccc1 (stereo not given)	x	x	21%[14.2 µM]	x	x
Cn1ncc(Br)c1NC(=O)CSc1ccc(Cl)cc1	x	-35	x	u	25µM*
COc1ccc(CCNC(=O)CCc2cn(Cc3ccc(C)cc3)c3ccccc23)cc1OC	5%[46.1 µM]	14	x	-18%	x
CCc1ccccc1NC(=O)CSc1nc2c(oc3ccccc32)c(=O)n1-c1ccccc1F	x	-16	u	-21%	x
CCCn1c2ccccc2c2cnn(CC(=O)N3CCCC(C)C3)c(=O)c21 (stereo not given)	-4%[46.1 µM]	-62*	x	-4%	x
CC(C)=C1CCC(C)CC1=NNC(N)=S (stereo not given)	u	-15	-13%	u	u
Cn1c(NC2CCCCC2)cc(=O)n(C)c1=O	14%	11	-11%	3%	4%
O=C(Cc1nc2ccccc2[nH]1)c1cccc([N+](=O)[O-])c1	x	-17	x	-20%	11µM*
Cc1cc(C)cc(OCC(=O)NC(Cc2c[nH]c3ccccc23)C(=O)O)c1 (stereo not given)	3%[46.1 µM]	5	4%[46.1 µM]	4%	x
SMILES	LASV entry inh	HCMV inh	Marburg entry inh	FMDV antiviral	HCV inh
O=C(CSCc1ccc(F)cc1)N1CCc2c([nH]c3ccccc23)C1c1ccccc1 (stereo not given)	u	-5	x	-15%	x
CCOc1sc2nc(C)n(CC(=O)Nc3cccc(C)c3)c(=O)c2c1C	-4%[46.1 µM]	2	u	-12%	x
CCN(CC)C(=O)c1sc2nc(-c3cccs3)cc(-c3cccs3)c2c1N	x	-64*	-2%	-12%	-26%
CCOC(=O)c1c(S(=O)(=O)N2CCC(C(=O)N3CCN(c4cc(C)ccc4C)CC3)CC2)c(C)n(C)c1C	-21%[46.1 µM]	18	x	0%	x
Cc1ccc(CNC(=O)C(=O)NCC(c2cccs2)S(=O)(=O)c2ccc(C)cc2)cc1 (stereo not given)	u	-8	x	u	x
COc1ccc(/C=C/C(=O)Nc2sc3c(c2C(N)=O)CCC(C)C3)cc1OC (stereo not given)	-23%[46.1 µM]	-20	13%[46.1 µM]	6%	x
Cc1ccc(S(=O)(=O)N2CCCC2)cc1[N+](=O)[O-]	3%	-7	-1%	-11%	36%
O=C(Nc1cc(S(=O)(=O)N2CCOCC2)ccc1N1CCCC1)C1CC1	2%[46.1 µM]	-4	16%[46.1 µM]	-5%	-1%
COc1ccccc1N1CCN(c2nnc(-c3ccc(F)cc3)c3ccccc23)CC1	-3%	5	2%	20µM*	9%
CCC(=Nc1ccc(OC)cc1OC)c1c(O)n(C)c(=O)n(C)c1=O	-17%	-25	u	32µM*	u
